The values that follow come from PubChem BioAssay (Tox21).

“And” between values parts separate entries of the source, which are not always exact repeats. Equal entries are not always repeated. Records with an inconclusive call do not appear. A structure can be active in one record and inactive in another. The source made the active and inactive calls. Unless noted, calls come from the whole dose curve; as a rule, active = well fitted curve in the direction sought with a large enough effect in the repeat runs; inconclusive = weak or mixed curves; inactive = no such curve, though single readings can be large; an effect the other way counts as inactive or inconclusive.

Assay [1] in a line: A CellTox Green Cytotoxicity Assay to monitor cytotoxicity in HepG2 cells - 8 hour (AID 1224890). Note: nearly all actives have a fitted effect of over 45% in size. Note: potency is the fitted concentration of half-maximal effect. Summed up:
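Continuous culture of HepG2 cells with a membrane-impermeant DNA dye; rising fluorescence marks dead cells. Compound exposure lasted up to 40 h at 37 C, with reads every 8 h from 0 h.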

Assay [2] is described as follows: qHTS assay to identify small molecule antagonists of the estrogen receptor alpha (ER-alpha) signaling pathway using the BG1 cell line in the presence of 0.1 nM 17-beta-estradiol - cell viability counter screen (AID 1259241). Note: nearly all actives have a fitted effect of over 40% in size. Note: potency is the fitted concentration of half-maximal effect. The gist of the method:
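Measures cytotoxicity alongside the ER-alpha antagonist readout: VM7Luc4E2 cells, charcoal-stripped serum, 0.1 nM 17beta-estradiol final, 22 hr compound incubation at 37C, CellTiter-Fluor fluorescence.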
(In general: In qHTS, concentration-response curves come from the screen itself.)

Assay [3] in a line: qHTS assay to identify small molecule antagonists of the androgen receptor (AR) signaling pathway using the MDA cell line in the presence of 0.5 nM R1881 - cell viability counter screen (AID 1259242). Note: nearly all actives have a fitted effect of over 45% in size. Note: potency is the fitted concentration of half-maximal effect. Summed up:
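Fluorescence from CellTiter-Fluor, which reports protease activity of live cells, was read 30 min after reagent addition to MDA-kb2 cells that had been incubated 16 hr with compound and 0.5 nM R1881.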

In assay [4] the target is Estrogen receptor (Homo sapiens) (UniProt P03372). The assay can be described thus: qHTS assay to identify small molecule antagonists of the estrogen receptor alpha (ER-alpha) signaling pathway using the BG1 cell line in the presence of 0.1 nM 17-beta-estradiol (AID 1259244). Note: nearly all actives have a fitted effect of over 50% in size. Note: potency is the fitted concentration of half-maximal effect. Summed up:
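Quantitative high-throughput screen in VM7Luc4E2 cells: compound plus 0.1 nM E2 (final), 22 h, 37C, 5% CO2; ONE-Glo added, 30 min room temperature, luminescence measured.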

A short description of assay [5]: qHTS assay to identify small molecule phospholipidosis (PLD) inducers (AID 1259344; active = well fitted curve in the direction sought with a large enough effect; an effect the other way counts as inactive or inconclusive). Summed up: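 HepG2 cells grown on collagen I take up LipidTOX Red while exposed to compound for 24 h; after fixation they are imaged at 20x and pit metrics are extracted.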
The nature of assay [6]: qHTS assay to identify small molecule HDAC inhibitors - cell viability counter screen (AID 1259365). Note: series mostly up to about 92 µM; nearly all actives have a fitted effect of over 50% in size. The gist of the method:
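Following a 2hr exposure of overnight-plated wild-type HCT-116 cells to DMSO-delivered compounds, CellTiter-Glo was added and luminescence recorded after 30min at room temperature.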

Assay [7] in a line: qHTS assay to identify small molecule agonists of the sonic hedgehog signaling (Shh) pathway - cell viability counter screen (AID 1259366). Note: nearly all actives have a fitted effect of over 50% in size. Note: potency is the fitted concentration of half-maximal effect. The gist of the method: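 After a 4hr attachment at 37C, NIH/3T3 cells bearing an integrated Gli1-driven luciferase reporter were dosed with compounds. Treatment lasted 24hr, with the final hour including CellTiter-Fluor for a fluorescence viability measurement.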

Assay [8] can be described thus: qHTS assay to identify small molecule antagonists of the sonic hedgehog signaling (Shh) pathway - cell viability counter screen (AID 1259367). Note: nearly all actives have a fitted effect of over 55% in size. Note: potency is the fitted concentration of half-maximal effect. Summed up:
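After a 4 hr settling period, 3T3 Gli1-Luc cells were treated with DMSO-dissolved chemicals and conditioned medium, kept 24 hr at 37C in 5% CO2, and assayed for viability by CellTiter-Fluor fluorescence following 1 hr reagent incubation.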

In assay [9] the target is Androgen receptor (Homo sapiens) (UniProt P10275). The assay can be described thus: qHTS assay to identify small molecule antagonists of the androgen receptor (AR) signaling pathway using the MDA cell line in the presence of 0.5 nM R1881 (AID 1259243). Note: nearly all actives have a fitted effect of over 50% in size. Note: potency is the fitted concentration of half-maximal effect. The gist of the method: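 Inhibition of R1881 (0.5 nM final) induced reporter signal was measured in human MDA-kb2 cells; note the MMTV promoter also responds to GR. Exposure lasted 16 hr at 37C.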
Chain of Androgen receptor (Homo sapiens) (P10275 whole entry, looked up): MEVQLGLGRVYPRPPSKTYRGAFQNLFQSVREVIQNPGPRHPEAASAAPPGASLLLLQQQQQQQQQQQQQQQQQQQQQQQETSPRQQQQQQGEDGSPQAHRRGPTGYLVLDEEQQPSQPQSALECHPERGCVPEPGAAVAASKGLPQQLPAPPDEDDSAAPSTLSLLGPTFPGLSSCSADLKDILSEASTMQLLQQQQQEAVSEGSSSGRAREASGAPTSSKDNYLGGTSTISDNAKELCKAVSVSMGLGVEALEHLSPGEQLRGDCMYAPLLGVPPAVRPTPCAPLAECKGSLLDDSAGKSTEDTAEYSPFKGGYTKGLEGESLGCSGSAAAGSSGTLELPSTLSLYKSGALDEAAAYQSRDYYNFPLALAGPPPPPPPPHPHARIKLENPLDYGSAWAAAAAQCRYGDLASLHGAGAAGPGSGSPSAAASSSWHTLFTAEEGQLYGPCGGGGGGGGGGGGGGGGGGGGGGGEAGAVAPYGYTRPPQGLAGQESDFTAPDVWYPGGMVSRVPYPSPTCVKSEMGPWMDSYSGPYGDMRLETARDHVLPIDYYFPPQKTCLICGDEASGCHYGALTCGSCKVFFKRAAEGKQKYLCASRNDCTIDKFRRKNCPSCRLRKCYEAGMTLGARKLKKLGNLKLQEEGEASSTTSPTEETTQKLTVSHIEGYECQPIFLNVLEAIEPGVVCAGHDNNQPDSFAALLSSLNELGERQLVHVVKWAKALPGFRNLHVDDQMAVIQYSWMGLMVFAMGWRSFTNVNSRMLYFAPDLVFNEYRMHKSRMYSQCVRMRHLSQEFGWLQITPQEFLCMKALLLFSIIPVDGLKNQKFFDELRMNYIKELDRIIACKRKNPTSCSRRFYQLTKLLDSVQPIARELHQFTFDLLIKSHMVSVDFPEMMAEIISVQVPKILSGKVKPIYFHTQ

Assay [10] is described as follows: qHTS assay to identify small molecule HDAC inhibitors (AID 1259364). Note: nearly all actives have a fitted effect of over 45% in size. Note: potency is the fitted concentration of half-maximal effect. Summed up: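 Endogenous HDAC class I/II activity was measured in wild-type HCT-116 cells by HDAC-Glo luminescence after 2 h compound treatment.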

Chain of Estrogen receptor (Homo sapiens) (P03372 whole entry, looked up): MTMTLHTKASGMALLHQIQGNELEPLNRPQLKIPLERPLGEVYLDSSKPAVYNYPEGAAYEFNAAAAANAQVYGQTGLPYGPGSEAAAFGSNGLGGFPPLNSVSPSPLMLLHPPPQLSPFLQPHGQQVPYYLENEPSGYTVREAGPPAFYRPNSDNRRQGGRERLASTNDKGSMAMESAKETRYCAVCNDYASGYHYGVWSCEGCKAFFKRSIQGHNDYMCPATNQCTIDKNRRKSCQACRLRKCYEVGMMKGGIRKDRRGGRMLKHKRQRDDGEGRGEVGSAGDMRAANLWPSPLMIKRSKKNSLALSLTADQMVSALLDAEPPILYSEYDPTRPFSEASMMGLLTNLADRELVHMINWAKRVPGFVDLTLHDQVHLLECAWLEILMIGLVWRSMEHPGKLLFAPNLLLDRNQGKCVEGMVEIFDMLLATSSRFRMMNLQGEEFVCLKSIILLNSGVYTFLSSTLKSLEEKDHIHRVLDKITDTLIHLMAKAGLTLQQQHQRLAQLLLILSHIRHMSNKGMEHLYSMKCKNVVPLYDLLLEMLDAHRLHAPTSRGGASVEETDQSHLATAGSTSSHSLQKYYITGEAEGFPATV

With `CC(C)NC(C)C`, the Potency result in assay [1], in [2], in assay [3], in assay [4], in assay [7] and in [8] was “inactive” each time. Besides, the compound was called inactive in [5] and in assay [6].
Take `Nc1c(Cl)cc([N+](=O)[O-])cc1Cl`: the Potency entry in assay [1], in assay [2], in [3], in assay [7] and in [8] was “inactive” in each case. Further, the Potency is 6.9 µM (active) and 27.3 µM (active) in assay [9]; “inactive and 27.3 µM (active)” in [4]. Besides, in [6], the call was inactive.
On to `COc1ccc(C=O)cc1`, for which the Potency entry in assay [1], in assay [2], in [3], in assay [4], in [10] and in assay [7] was “inactive” each time. Further, the Potency entry in assay [8] is “inactive”. For the same compound, the compound was called inactive in assay [6].
Take `CC(C)Oc1cc(-n2nc(C(C)(C)C)oc2=O)c(Cl)cc1Cl`: the Potency result in assay [1], in assay [2], in [3], in assay [10], in [7] and in [8] was “inactive” each time. In addition, the Potency was 54.5 µM (active) in [9] and 61.1 µM (active) in assay [4]. For the same compound, the result in assay [6] was inactive.
`c1cc(OCC2CO2)ccc1Cc1ccc(OCC2CO2)cc1` (stereo unspecified): the Potency result in assay [1], in assay [2], in assay [3], in assay [9] and in [4] was “inactive” throughout. The result in [6] was inactive. Further, the Potency in assay [7] was 27.3 µM (active); in [8] it was 61.1 µM (active).
On to `O=c1oc2ccccc2c(O)c1C(CC(O)c1ccc(-c2ccc(Br)cc2)cc1)c1ccccc1` (stereo unspecified), for which the Potency entry in assay [1], in [2], in assay [3], in [4], in assay [10] and in assay [7] was “inactive” throughout. Besides, the Potency result in assay [8] was “inactive”. The outcome in assay [5] and in assay [6] was inactive.
On to `O=[N+]([O-])c1ccc(O)c([N+](=O)[O-])c1`, for which, in assay [1], the Potency result was “inactive”. Besides, the Potency in assay [2] was 30.8 µM (active) and 27.3 µM (active); in assay [3], 24.4 µM (active) and 27.3 µM (active); in assay [9] it was 30.8 µM (active) and 54.5 µM (active); in [4] it was 48.8 µM (active) and 48.6 µM (active); in assay [10] it was 30.8 µM (active) and 27.3 µM (active); in [8], 48.8 µM (active). Further, in assay [6], the compound was classed as inactive.
As to `Nc1ccncc1`, the Potency result in [1], in [2], in assay [3], in [9], in [4] and in assay [10] was “inactive” throughout. The Potency entry in assay [7] and in assay [8] was “inactive” each time. Besides, the call in [5] and in assay [6] was inactive.
For the compound `CCCCCCCCCCCOC(=O)c1ccccc1C(=O)OCCCCCCCCCCC`, the Potency entry in assay [1], in assay [2], in [3], in assay [4], in assay [10] and in assay [7] was “inactive” in each case. Besides, in assay [8], the Potency entry was “inactive”. The compound was classed as inactive in assay [6].
As to `O=C(O)CC[N+](=O)[O-]`, the Potency entry in [1], in assay [2], in [3], in assay [9], in [7] and in assay [8] was “inactive” each time. In assay [6], the compound was called inactive.
Regarding `c1ccc(-c2cccc(-c3ccccc3)c2)cc1`, the Potency entry in assay [1], in [2], in [3], in [4], in assay [10] and in assay [7] was “inactive” throughout. Besides, the Potency result in assay [8] was “inactive”. The compound was called inactive in assay [6].
Consider `CCCCNC(=O)n1c(NC(=O)OC)nc2ccccc21`, for which the Potency result in [1], in [2], in [3], in assay [9], in assay [4] and in [7] was “inactive” in each case. Further, the Potency is 21.6 µM (active) and 19.3 µM (active) in assay [10]; 60.8 µM (active) and inactive in assay [8]. Further, in assay [6], the compound was called inactive.
Regarding `COP(=O)(OC)OC`, the Potency entry in [1], in assay [2], in assay [3], in [4], in [10] and in assay [7] was “inactive” each time. Further, in assay [8], the Potency result is “inactive”. The Potency in assay [9] was 61.6 µM (active) and inactive. In addition, in assay [6], the outcome was inactive.
In the case of `CCC(=O)O[C@H]1CC[C@H]2[C@@H]3CCC4=CC(=O)CC[C@]4(C)[C@H]3CC[C@]12C`, the Potency in assay [1] is 43.6 µM (active). Further, the Potency entry in assay [2], in assay [3], in [9], in assay [4] and in assay [8] was “inactive” throughout. Besides, in [6], the result was inactive.
As for `CCOc1cc(Oc2ccc(C(F)(F)F)cc2Cl)ccc1[N+](=O)[O-]`, the Potency entry in assay [1], in assay [2], in assay [3], in [4], in [10] and in assay [7] was “inactive” throughout. The Potency result in assay [8] is “inactive”. In assay [6], the compound was called inactive.
For `CCN(CC)C(=O)/C(Cl)=C(\C)OP(=O)(OC)OC`, the Potency result in assay [1], in assay [2], in assay [3], in assay [9], in assay [4] and in assay [7] was “inactive” each time. The Potency result in [8] is “inactive”. In addition, the result in assay [5] and in [6] was inactive.
Regarding `Cc1cc(Cl)ccc1OCCCC(=O)O`, the Potency entry in assay [1], in [2], in assay [3], in assay [9], in [7] and in assay [8] was “inactive” throughout. Also, the compound was classed as inactive in [6].
Turning to `NNC(N)=S`, the Potency entry in [1], in [2], in [3] and in assay [10] was “inactive” in each case. Also, the Potency in assay [4] was 63.5 µM (active) and inactive; in [7] it was 45 µM (active); in assay [8], 20.1 µM (active) and 61.1 µM (active). In addition, the result in assay [6] was inactive.
Take `Nc1ccc(Cl)cc1N`: the Potency entry in [1] is “inactive and 21.9 µM (active)”; in assay [10] it was 19.3 µM (active). For the same compound, the Potency entry in assay [2], in [3], in [9], in [7] and in assay [8] was “inactive” in each case. For the same compound, the call in assay [5] and in assay [6] was inactive.
Turning to `Cc1c(COC(=O)[C@@H]2[C@H](/C=C(\Cl)C(F)(F)F)C2(C)C)cccc1-c1ccccc1`, the Potency result in assay [1], in assay [2], in [3], in assay [4], in [10] and in assay [7] was “inactive” in each case. In [8], the Potency entry was “inactive”. Besides, the result in assay [6] was inactive.
Turning to `CC1(C)C(C=C(Cl)Cl)C1C(=O)OC(C#N)c1cccc(Oc2ccccc2)c1` (stereo unspecified), the Potency entry in [1], in [2], in assay [3], in assay [4], in assay [10] and in assay [7] was “inactive” in each case. Further, in assay [8], the Potency entry was “inactive”. Also, the outcome in [5] and in assay [6] was inactive.
On to `CCCCCCCCC(=O)NCc1ccc(O)c(OC)c1`, for which the Potency entry in assay [1], in assay [2], in assay [3], in [4], in assay [7] and in assay [8] was “inactive” each time. The compound was classed as inactive in assay [5] and in [6].
Take `COP(=S)(OC)Oc1ccc([N+](=O)[O-])cc1`: the Potency entry in assay [1], in [2], in assay [3], in assay [4], in assay [10] and in [7] was “inactive” in each case. For the same compound, the Potency result in assay [8] was “inactive”. In assay [6], the outcome was inactive.
In the case of `O=[N+]([O-])c1cccc2ccccc12`, the Potency entry in [1], in assay [2], in assay [3], in [4], in assay [10] and in assay [7] was “inactive” in each case. Further, in assay [8], the Potency entry is “inactive”. In addition, the compound was classed as inactive in assay [6].
Turning to `Brc1ccc(Oc2cc(Br)c(Br)cc2Br)c(Br)c1`, the Potency entry in assay [1], in [2], in assay [3], in assay [4], in [10] and in assay [7] was “inactive” in each case. In addition, the Potency result in assay [8] was “inactive”. Also, the compound was called inactive in [6].
